# Values joined by “and” are separate entries in the source; they are usually repeats but may differ in a detail not shown here. Equal values may be shown once. Read-outs that look alike come from different tables or passages of the source.
# Experiments:
# BMPR1A = conditions: n = 1
# BMPR1B = conditions: concentration: 1 μM, replicates: in singlicate; n = 1
# BMPR2 = conditions: n = 1
# BMX = conditions: n = 1
# BRAF = conditions: n = 1
# BRK = system: T1, BRK; conditions: n = 1
# T1 construct: gene PTK6
# BRSK1 = conditions: n = 1
# BRSK2 = conditions: n = 1
# BTK = conditions: concentration: 1 μM, replicates: in singlicate; n = 1
# BUB1 = conditions: n = 1
# [1] = concentration: 1 μM, replicates: in singlicate
# [2] = concentration: 1 μM,replicates: in singlicate, 1 µM
# 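Further: KINOMEscan kinase panel screen.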
Structure (SMILES),%Inh (BMPR1A; [1]),%Inh (BMPR1B),%Inh (BMPR2; [1]),%Inh (BMX; [1]),%Inh (BRAF; [1]),%Inh (BRK; [1]),%Inh (BRSK1; [1]),%Inh (BRSK2; [1]),%Inh (BTK),%Inh (BUB1; [1]),%Inh (BMPR1A; [2]),%Inh (BMPR2; [2]),%Inh (BMX; [2]),%Inh (BRAF; [2]),%Inh (BRK; [2]),%Inh (BRSK1; [2]),%Inh (BRSK2; [2]),%Inh (BUB1; [2])
CN1C(=O)C(Nc2ccc(Cl)c(C(=O)O)c2)=C(c2ccc(Cl)cc2)C1=O [SB-404290],4%,0%,25%,0%,0%,0%,0%,0%,0%,0%,–,–,–,–,–,–,–,–
Cn1ccc2ncnc(Oc3cccc(C(=O)Nc4ccccc4)c3)c21,5%,13%,14%,0%,0%,15%,0%,0%,0%,8%,–,–,–,–,–,–,–,–
Cc1cc(-c2ccc3c(c2)CC[C@@H](N[C@@H](C)c2ccccc2)C3)cnc1N.Cl [GW412617],0%,0%,0%,50%,1%,22%,0%,0%,0%,17%,–,–,–,–,–,–,–,–
Nc1nc(-c2nccs2)c(-c2ccnc3ccccc23)s1 [GW693542],14%,10%,9%,0%,0%,3%,11%,0%,0%,47%,–,–,–,–,–,–,–,–
CS(=O)(=O)c1ccc(-c2c(-c3ncn[nH]3)sc(N3CCOCC3)c2C#N)cc1,17%,4%,12%,0%,12%,0%,100%,32%,0%,29%,–,–,–,–,–,–,–,–
CC(=O)Nc1nc2cnc(Nc3cc(NC(=O)c4cccc(CCC#N)c4)ccc3C)nc2s1,0%,0%,16%,7%,97.7%,0%,0%,11%,32%,14%,–,–,–,–,–,–,–,–
Fc1cccc(COc2nnc(-c3ccc4c(c3)CCO4)o2)c1,0%,6%,18%,0%,0%,0%,0%,6%,17%,20%,–,–,–,–,–,–,–,–
Cc1ccc(C(=O)Nc2ccc(Nc3ccnc4cc(-c5ccccn5)ccc34)cc2O)cc1.Cl [GW440146],0%,0%,0%,14%,0%,29%,0%,0%,46%,54%,–,–,–,–,–,–,–,–
O=C(Nc1n[nH]c2cc(-c3cccc(F)c3F)ccc12)C1CC1 [SB-733894],31%,31%,52%,0%,0%,0%,54%,58%,0%,0%,–,–,–,–,–,–,–,–
COc1ccc(CNC(=O)NC2CCN(c3ccnc(Nc4cc(OC)c(OC)c(OC)c4)n3)C2)cc1 (stereo not shown) [GSK1379748],1%,0%,0%,21%,0%,3%,0%,0%,32%,32%,–,–,–,–,–,–,–,–
Cc1cc(N2Cc3ccccc3C2)nc(Nc2ccc(S(=O)(=O)N3CCOCC3)cc2)n1.Cl [GSK1669917],0%,0%,0%,11%,0%,38%,0%,0%,0%,21%,–,–,–,–,–,–,–,–
CSc1nn2c(=O)cc(N3CCOCC3)nc2n1Cc1cccc(C(F)(F)F)c1C [GSK2363608],–,0%,–,–,–,–,–,–,0%,–,17% and 0%,22% and 0%,8% and 0%,0% and 5%,0% and 10%,7% and 4%,4% and 0%,13% and 0%
Cc1cccc(-c2nc(C)cc(Nc3ccncc3)n2)n1 [GSK257997],14%,0%,2%,27%,0%,2%,0%,0%,0%,9%,–,–,–,–,–,–,–,–
COc1ccccc1CNC(=O)c1cc(C(=O)c2ccccc2C)c[nH]1 [GSK364507],4%,0%,7%,8%,0%,12%,0%,95.2%,0%,33%,–,–,–,–,–,–,–,–
COc1cc2nccc(Nc3ccc(NC(=O)c4ccc(C)cc4)c(O)c3)c2cc1OC.Cl [GW440132],1%,0%,0%,22%,0%,36%,0%,3%,32%,31%,–,–,–,–,–,–,–,–
CCn1c(-c2cccnc2O)nc2cnccc21 [SB-736715],0%,0%,0%,0%,0%,0%,0%,0%,0%,6%,–,–,–,–,–,–,–,–

Structure (SMILES),%Inh (BMPR1A; [1]),%Inh (BMPR1B),%Inh (BMPR2; [1]),%Inh (BMX; [1]),%Inh (BRAF; [1]),%Inh (BRK; [1]),%Inh (BRSK1; [1]),%Inh (BRSK2; [1]),%Inh (BTK),%Inh (BUB1; [1]),%Inh (BMPR1A; [2]),%Inh (BMPR2; [2]),%Inh (BMX; [2]),%Inh (BRAF; [2]),%Inh (BRK; [2]),%Inh (BRSK1; [2]),%Inh (BRSK2; [2]),%Inh (BUB1; [2])
CC1=C(C(=O)Nc2cc3cn[nH]c3cc2F)C(c2ccc(C(F)(F)F)cc2)CC(=O)N1 (stereo not shown) [GSK429286],0%,0%,6%,4%,7%,20%,5%,0%,0%,18%,–,–,–,–,–,–,–,–
Cc1nnc(-c2ccc3occ(-c4ccc(S(C)=O)cc4)c3c2)[nH]1 (stereo not shown),11%,37%,26%,0%,2%,0%,38%,0%,0%,26%,–,–,–,–,–,–,–,–
COc1cccc(-c2cc(-c3c[nH]nc3-c3ccccn3)ccn2)c1 [GW680338],0%,0%,10%,12%,12%,4%,3%,0%,0%,27%,–,–,–,–,–,–,–,–
O=C(Nc1n[nH]c2nc(-c3nccs3)c(Br)cc12)C1CCCC1 [SB-742609],0%,0%,13%,0%,12%,26%,93%,85%,0%,37%,–,–,–,–,–,–,–,–
Cc1ccccc1-n1cnc2c(N)ncnc21 [SKF-97510],0%,0%,0%,12%,0%,5%,0%,0%,0%,0%,–,–,–,–,–,–,–,–
CCn1c(-c2ccccn2)nc2cnccc21 [SB-736398],0%,0%,21%,77%,11%,14%,100%,0%,7%,40%,–,–,–,–,–,–,–,–
Cc1cccc(-c2nc(Nc3ccc4[nH]ncc4c3)c3ccccc3n2)n1 [GW857175],60%,34%,18%,15%,16%,2%,0%,0%,10%,65%,–,–,–,–,–,–,–,–
Cc1cc(NCC(c2ccccc2)c2ccccc2)nc(NCc2ccc(C(F)(F)F)cc2)n1 [GW497681],0%,0%,14%,18%,0%,2%,0%,0%,0%,35%,–,–,–,–,–,–,–,–
O=C(Nc1ccccc1)Nc1cccc(Oc2ccc3nccn3n2)c1,0%,0%,0%,0%,24%,0%,0%,0%,0%,0%,–,–,–,–,–,–,–,–
Cc1cccc(-c2nc(Nc3ccncc3)c3ccccc3n2)n1 [GW855857],0%,29%,0%,6%,0%,13%,0%,11%,0%,0%,–,–,–,–,–,–,–,–
CC(C)(C)c1ccc(C(=O)Nc2cn3cc(-c4cccnc4)ccc3n2)cc1,34%,0%,1%,25%,0%,0%,6%,25%,0%,8%,–,–,–,–,–,–,–,–
Cc1c(Cn2ccn3c(=O)cc(N4CCOCC4)nc23)cccc1C(F)(F)F [GSK2289044],0%,0%,0%,38%,0%,0%,0%,0%,0%,0%,–,–,–,–,–,–,–,–
C[C@@H]1CCCCN1c1cc(-c2ccc3c(N)n[nH]c3c2)nc(N)n1 [GSK2258759],0%,0%,0%,12%,0%,11%,0%,0%,0%,0%,–,–,–,–,–,–,–,–
COC(=O)c1c(-c2ccccc2)c2cc(OC)ccc2c(=O)n1Cc1ccccc1,0%,0%,0%,9%,89%,0%,9%,6%,54%,21%,–,–,–,–,–,–,–,–
Cl.Oc1ccc(-c2nc(-c3ccccc3)[nH]c2-c2ccncc2)cc1 [SB-428218],0%,0%,20%,0%,60%,26%,0%,0%,21%,93%,–,–,–,–,–,–,–,–

# Source: PMC5540273 (PLoS ONE, 2017)
